According to PubChem BioAssay (EPA / NIEHS):
Active and inactive are the calls of the source. The calls were made as follows: active = hit-call score of the fitted dose curve at least 0.9, where 1 is the maximum; inactive = score below 0.9.

How the values were obtained:
[1] = read-out: Tissue plasminogen activator (tPA), PLAT (gene 5327); test: BSK_BE3C_tPA: BioMAP Diversity Plus: BE3C Assay for Tissue plasminogen activator (tPA) Biomarker Activity (AID 2283041); settings: primary human bronchial epithelial cells; actives raise or lower the signal
Summary of the method: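 Primary human bronchial epithelial cells in the BE3C system, exposed to compound for 24 h. tPA was quantified by ELISA; DMSO served as baseline, with gain or loss of signal fitted. Cytotoxicity checked in parallel cultures by SRB total-protein staining.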

[2] = read-out: Interleukin-8 (IL8), CXCL8 (gene 3576); test: BSK_CASM3C_IL8: BioMAP Diversity Plus: CASM3C Assay for Interleukin-8 (IL8) Biomarker Activity (AID 2283042); settings: primary human coronary artery smooth muscle cells; actives raise or lower the signal;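 also: IL-8 protein level quantified by ELISA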
[3] = read-out: Human Leukocyte Antigen - DR isotype (HLADR), HLA-DRA (gene 3122); test: BSK_CASM3C_HLADR: BioMAP Diversity Plus: CASM3C Assay for Human Leukocyte Antigen - DR isotype (HLADR) Biomarker Activity (AID 2283043); settings: primary human coronary artery smooth muscle cells; actives raise or lower the signal;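 also: cell-surface HLA-DR protein level quantified by ELISA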
[4] = read-out: Macrophage colony-stimulating factor (MCSF), CSF1 (gene 1435); test: BSK_CASM3C_MCSF: BioMAP Diversity Plus: CASM3C Assay for Macrophage colony-stimulating factor (MCSF) Biomarker Activity (AID 2283044); settings: primary human coronary artery smooth muscle cells; actives raise or lower the signal;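 also: M-CSF protein amount quantified by ELISA after 24 h exposure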
[5] = read-out: Low-density lipoprotein receptor (LDLR), LDLR (gene 3949); test: BSK_CASM3C_LDLR: BioMAP Diversity Plus: CASM3C Assay for Low-density lipoprotein receptor (LDLR) Biomarker Activity (AID 2283045); settings: primary human coronary artery smooth muscle cells; actives raise or lower the signal;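 also: LDLR protein level on the cell surface quantified by ELISA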
[6] = read-out: Monocyte Chemoattractant Protein-1 (MCP1), CCL2 (gene 6347); test: BSK_CASM3C_MCP1: BioMAP Diversity Plus: CASM3C Assay for Monocyte Chemoattractant Protein-1 (MCP1) Biomarker Activity (AID 2283046); settings: primary human coronary artery smooth muscle cells; actives raise or lower the signal;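 also: MCP-1 level quantified by ELISA 24 h after dosing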
[7] = BSK_CASM3C_Proliferation: Cell Proliferation Assessment in the BioMAP Diversity Plus: CASM3C Assay (AID 2283047); settings: primary human coronary artery smooth muscle cells;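 also: sulforhodamine B total protein stain as relative cell number at 560 nm; sub-confluent cells exposed 48 h before staining; fitted both ways against DMSO so gain or loss of cell number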
[8] = read-out: Monokine induced gamma interferon (MIG), CXCL9 (gene 4283); test: BSK_CASM3C_MIG: BioMAP Diversity Plus: CASM3C Assay for Monokine induced gamma interferon (MIG) Biomarker Activity (AID 2283048); settings: primary human coronary artery smooth muscle cells; actives raise or lower the signal;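 also: MIG protein level measured by ELISA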
[9] = read-out: serum amyloid A (SAA), SAA1 (gene 6288); test: BSK_CASM3C_SAA: BioMAP Diversity Plus: CASM3C Assay for serum amyloid A (SAA) Biomarker Activity (AID 2283049); settings: primary human coronary artery smooth muscle cells; actives raise or lower the signal;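 also: SAA protein level quantified by ELISA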
[10] = BSK_CASM3C_SRB: Viability Assessment in the BioMAP Diversity Plus: CASM3C Assay (AID 2283050); settings: primary human coronary artery smooth muscle cells
[11] = read-out: Thrombomodulin, THBD (gene 7056); test: BSK_CASM3C_Thrombomodulin: BioMAP Diversity Plus: CASM3C Assay for Thrombomodulin Biomarker Activity (AID 2283051); settings: primary human coronary artery smooth muscle cells; actives raise or lower the signal;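 also: thrombomodulin protein level measured by ELISA 24 h after dosing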
[12] = read-out: Tissue Factor, F3 (gene 2152); test: BSK_CASM3C_TissueFactor: BioMAP Diversity Plus: CASM3C Assay for Tissue Factor Biomarker Activity (AID 2283052); settings: primary human coronary artery smooth muscle cells; actives raise or lower the signal;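 also: cell surface tissue factor protein level read by ELISA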
[13] = read-out: Interferon-gamma inducible Protein 10 (IP10), CXCL10 (gene 3627); test: BSK_hDFCGF_IP10: BioMAP Diversity Plus: hDFCGF Assay for Interferon-gamma inducible Protein 10 (IP10) Biomarker Activity (AID 2283053); settings: primary human foreskin fibroblasts; actives raise or lower the signal
Summary of the method: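 Primary human foreskin fibroblasts exposed to chemicals for 24 h. IP-10 measured by ELISA; changes fitted bidirectionally against DMSO baseline.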

[14] = read-out: Urokinase-type plasminogen activator receptor (uPAR), PLAUR (gene 5329); test: BSK_CASM3C_uPAR: BioMAP Diversity Plus: CASM3C Assay for Urokinase-type plasminogen activator receptor (uPAR) Biomarker Activity (AID 2283054); settings: primary human coronary artery smooth muscle cells; actives raise or lower the signal;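 also: cell-surface uPAR protein level quantified by ELISA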
[15] = read-out: Vascular cell adhesion molecule 1 (VCAM1), VCAM1 (gene 7412); test: BSK_CASM3C_VCAM1: BioMAP Diversity Plus: CASM3C Assay for Vascular cell adhesion molecule 1 (VCAM1) Biomarker Activity (AID 2283055); settings: primary human coronary artery smooth muscle cells; actives raise or lower the signal;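 also: VCAM-1 protein level quantified by ELISA on the cells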
[16] = read-out: Collagen III, COL3A1 (gene 1281); test: BSK_hDFCGF_CollagenIII: BioMAP Diversity Plus: hDFCGF Assay for Collagen III Biomarker Activity (AID 2283056); settings: primary human foreskin fibroblasts; actives raise or lower the signal
Summary of the method: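 Human foreskin fibroblast primary cultures sampled 24 h after dosing; Collagen III quantified by ELISA. Signal fitted bidirectionally against DMSO baseline.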

[17] = read-out: Epidermal growth factor receptor (EGFR), EGFR (gene 1956); test: BSK_hDFCGF_EGFR: BioMAP Diversity Plus: hDFCGF Assay for Epidermal growth factor receptor (EGFR) Biomarker Activity (AID 2283057); settings: primary human foreskin fibroblasts; actives raise or lower the signal
Summary of the method: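 Primary human foreskin fibroblasts (hDFCGF system), sampled 24 h after dosing; EGFR quantified by ELISA. Bidirectional fit relative to DMSO baseline; SRB total-protein staining in parallel cultures for cytotoxicity.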

[18] = read-out: Interleukin-8 (IL8), CXCL8 (gene 3576); test: BSK_hDFCGF_IL8: BioMAP Diversity Plus: hDFCGF Assay for Interleukin-8 (IL8) Biomarker Activity (AID 2283058); settings: primary human foreskin fibroblasts; actives raise or lower the signal
Summary of the method: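 Primary human foreskin fibroblasts (hDFCGF system) dosed with chemical; IL-8 measured by ELISA 24 hours later. Bidirectional curve fitting relative to DMSO baseline; cytotoxicity tracked in parallel cultures by SRB total protein staining.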

[19] = BSK_hDFCGF_Proliferation: Cell Proliferation Assessment in the BioMAP Diversity Plus: hDFCGF Assay (AID 2283059); settings: primary human foreskin fibroblasts;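 also: curves fitted for both rise and fall of signal versus DMSO baseline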
Summary of the method: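 Total protein read at 560 nm after 0.1% SRB staining of TCA-fixed human skin fibroblasts, […]. Activity is fitted in both directions relative to DMSO as baseline.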

[20] = read-out: Macrophage colony-stimulating factor (MCSF), CSF1 (gene 1435); test: BSK_hDFCGF_MCSF: BioMAP Diversity Plus: hDFCGF Assay for Macrophage colony-stimulating factor (MCSF) Biomarker Activity (AID 2283060); settings: primary human foreskin fibroblasts; actives raise or lower the signal
Summary of the method: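 Human foreskin fibroblast primary cultures; M-CSF measured by ELISA 24 hours after chemical dosing. Bidirectional fitting relative to DMSO, with overt cytotoxicity tracked by parallel SRB total-protein staining (0.1% SRB, 10% TCA fixation, 560 nm).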

Measured: AC50

c1ccc2cc3ccccc3cc2c1
inactive: all assays above

O=C(O)c1cccc(C[C@@H]2COc3ccc(OCc4nc5cc(F)ccc5s4)cc3[C@@H]2O)c1
active: [7] 12.9 µM | [20] 13.8 µM
inactive: all other assays above

C=CCc1cc(S(=O)(=O)c2ccc(O)c(CC=C)c2)ccc1O
active: [1] 7.78 µM | [2] 17.6 µM | [3] 13.6 µM | [4] 28.2 µM | [5] 32.2 µM | [6] 16.2 µM | [7] 14.3 µM | [8] 31.4 µM | [9] 28.3 µM | [10] 31.2 µM | [12] 36.7 µM | [13] 29 µM | [14] 21.7 µM | [15] 35.7 µM | [16] 6.52 µM | [18] 34.4 µM | [19] 9.21 µM | [20] 27 µM
inactive: [11] | [17]

CCCCCOC(C)=O
inactive: all assays above

CC(C)C(=O)Nc1ccc([N+](=O)[O-])c(C(F)(F)F)c1
active: [5] 4.78 µM | [16] 31.7 µM
inactive: all other assays above

O=S1(=O)CCCO1
inactive: all assays above

CC(C)c1nnc2ccc(-c3ocnc3-c3cc(F)ccc3F)cn12
active: [2] 0.628 µM | [3] 0.561 µM | [5] 0.551 µM | [13] 0.628 µM | [15] 0.354 µM | [19] 5.62 µM
inactive: all other assays above

CCCCCCOC(=O)CC(CC(=O)OCCCCCC)(OC(=O)CCC)C(=O)OCCCCCC
inactive: all assays above

OCCOCCOCCO
inactive: all assays above

Cc1ccc(S(=O)(=O)NC(=O)NN2CCCCCC2)cc1
inactive: all assays above

OC[C@H]1O[C@@](CO)(O[C@H]2O[C@H](CO)[C@@H](O)[C@H](O)[C@H]2O)[C@@H](O)[C@@H]1O
inactive: all assays above

Cn1c(=O)c2[nH]cnc2n(C)c1=O
inactive: all assays above

CCCCCCCCCCCCCCCCOS(=O)(=O)O
active: [1] 14.9 µM | [13] 6.13 µM | [16] 18.3 µM | [17] 2.46 µM | [18] 15.5 µM | [19] 5.25 µM | [20] 10.2 µM
inactive: all other assays above
